Compounds with a hit are over-represented: about 2.7% of the library has one in this group of screens.
PfG6PD inh = PfG6PD (Plasmodium falciparum) enzyme inhibition. AID 504690. inhibition, % at 20 µM. PfGluPho enzyme, NADPH resazurin-diaphorase fluorescence. 0.78% of 350,000 active;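 active means inhibition reaching at least a set limit at 20 µM in the primary screen, cut at about 59% in these data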
proKLK7 act = activates the human kallikrein-7 zymogen; P49862; purified proKLK7, EDANS-DABCYL substrate fluorescence; 100% is mature enzyme control, 0% vehicle; activation, % at 7 µM; 0.9% of 370,000 active; AID 652039;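 active means activation above the mean of all tested compounds plus 3 SD, computed per campaign excluding outliers beyond control limits, cut at about 13% in these data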
Neddyl block = cullin neddylation inhibition; P61081+Q13564; TR-FRET cullin neddylation, biochemical; calls only at 25 µM; 0.58% of 360,000 active; AID 651699; in the data active means inhibition above about 36%
Target sequence (P61081 whole entry, looked up): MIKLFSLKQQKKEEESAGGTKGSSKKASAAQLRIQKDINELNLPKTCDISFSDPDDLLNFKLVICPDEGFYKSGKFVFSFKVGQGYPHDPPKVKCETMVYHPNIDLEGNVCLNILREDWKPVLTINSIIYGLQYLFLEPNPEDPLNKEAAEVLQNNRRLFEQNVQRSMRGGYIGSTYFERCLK
Target sequence (Q13564 whole entry, looked up): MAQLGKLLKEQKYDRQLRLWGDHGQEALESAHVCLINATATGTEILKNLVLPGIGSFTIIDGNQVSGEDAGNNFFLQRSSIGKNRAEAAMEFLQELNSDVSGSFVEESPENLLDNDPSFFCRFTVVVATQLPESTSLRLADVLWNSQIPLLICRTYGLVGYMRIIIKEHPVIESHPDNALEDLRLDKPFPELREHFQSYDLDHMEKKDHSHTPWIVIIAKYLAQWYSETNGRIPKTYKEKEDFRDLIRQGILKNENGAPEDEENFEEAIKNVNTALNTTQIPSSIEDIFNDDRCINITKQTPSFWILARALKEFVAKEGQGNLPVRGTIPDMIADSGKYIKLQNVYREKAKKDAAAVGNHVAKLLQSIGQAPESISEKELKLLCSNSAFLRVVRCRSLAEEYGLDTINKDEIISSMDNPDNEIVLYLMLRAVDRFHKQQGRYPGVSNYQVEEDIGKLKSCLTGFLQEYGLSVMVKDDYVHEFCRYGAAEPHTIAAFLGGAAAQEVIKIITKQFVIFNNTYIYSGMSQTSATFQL
FAS-TE inh = blocks the thioesterase domain of human fatty acid synthase; P49327; recombinant FAS-TE, OMFH fluorogenic substrate, fluorescence endpoint; inhibition, % at 15 µM; 0.67% of 360,000 active;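 active means compounds whose normalised, plate-corrected inhibition of enzyme fluorescence in the single-dose primary screen is 50% or more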
KLK7 act conf = proKLK7 activation, confirmation; shares compounds with proKLK7 act; purified proKLK7, EDANS-DABCYL substrate fluorescence; scaled: vehicle 0, mature enzyme 100; activation, % at 7 µM; 68% of 3,200 active;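 active means activation, as change over the incubation, above the mean of all tested compounds plus 3 SD, cut at about 13% in these data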
EDANS interfere = fluorescence interference counter-screen for KLK7 activators | shares compounds with proKLK7 act | EDANS-DABCYL substrate fluorescence interference, no enzyme, 4 h; solvent 0%, active enzyme control 100% | activation, % at 7 µM | 80% of 3,200 active | AID 686952;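 active means activation above the all-compound mean plus 3 SD, ignoring values outside control-based bounds, cut at about 4.8% in these data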;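 further: value is the 4 h activation minus the activation read at time zero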
Of the large screens only hits and unclear results are named; the others gave an inactive call (follow-up assays come after a bar, where shown).

COc1ccc(-c2cc(C(F)(F)F)n3nc(C(=O)NCCCn4ccnc4)cc3n2)cc1	proKLK7 act 57 (not shown: Neddyl block) | KLK7 act conf inactive | EDANS interfere inactive
CCOC(=O)c1cc2c(=O)n3cccc(C)c3nc2n(CCOC)c1=NC(C)=O	proKLK7 act 15.2 (not shown: Neddyl block) | KLK7 act conf inactive | EDANS interfere 9.4
Cc1ccc(C23OCCN2CCn2nc4ccccc4c23)cc1 (stereo unspecified)	proKLK7 act 44 (not shown: Neddyl block) | KLK7 act conf inactive | EDANS interfere inactive
O=C(N/N=C/c1ccncc1)c1cc2c(ccc3ccccc32)o1	none
Cc1cc(N2CCN(C)CC2)n2cc(-c3ccc(F)cc3)nc2n1	proKLK7 act 32 (not shown: Neddyl block) | KLK7 act conf inactive | EDANS interfere 6.5
COC(=O)[C@]12C[C@H](CC(=O)NCCc3ccccc3OC)C(=O)N(CCc3ccc(OC)c(OC)c3)C1=C[C@H](C1CCCC1)O[C@@H]2C	none (no result: PfG6PD inh, Neddyl block, FAS-TE inh)
O=c1oc2cc(O)ccc2c2c1CCCC2	proKLK7 act 58 (not shown: Neddyl block) | KLK7 act conf 60 | EDANS interfere 70
N#CC(C#N)=Cc1c[nH]c(=O)c(C#N)c1Nc1ccccc1	proKLK7 act 62 | KLK7 act conf 63 | EDANS interfere 62
COc1ccc2ccc3cccc[n+]3c2c1	proKLK7 act 21 (not shown: Neddyl block) | KLK7 act conf 18 | EDANS interfere 19
COc1ccc(N=c2oc3cc(O)ccc3cc2C(=O)NCC2CCCO2)cc1 (stereo unspecified)	proKLK7 act 16 (not shown: Neddyl block) | KLK7 act conf inactive | EDANS interfere 11
N#Cc1ccccc1S(=O)(=O)N1CCN(Cc2cc3c(cc2Br)OCCO3)CC1	none
CCOc1ccc(-n2c(SCC(=O)Nc3ccccc3-c3ccccc3)nnc2-c2ccncc2)cc1	none (no result: PfG6PD inh, Neddyl block, FAS-TE inh)
CCCCN(C)CCNC(=O)c1cc2c(-c3cccc(OC)c3)nn(C)c2s1	proKLK7 act 13 (not shown: Neddyl block) | KLK7 act conf inactive | EDANS interfere 15
CCS(=O)(=O)N1Cc2cc(C(=O)NCC3CC3)nc(-c3cccc(-c4cccnc4)c3)c2[C@@H]1CCO	none (no result: PfG6PD inh)
COc1ccc(-c2coc3cc(OC(C)=O)ccc3c2=S)cc1	proKLK7 act 51 (not shown: Neddyl block) | KLK7 act conf 93 | EDANS interfere 77
CCOC(=O)N1CCN(C(=O)C[C@H]2C[C@@]3(C(=O)OC)C(=C[C@H](C4CCCC4)O[C@@H]3C)N(Cc3ccc(Cl)cc3Cl)C2=O)CC1	none (no result: PfG6PD inh, Neddyl block, FAS-TE inh)
Cc1n[nH]c(=O)n(N=Cc2c[nH]c3ccccc23)c1=O	none
O=c1oc2c(CN3CCN(CCO)CC3)c(O)ccc2cc1-c1ccccn1	proKLK7 act 60 | KLK7 act conf 70 | EDANS interfere 82
CN1C(=O)c2cccc3c(S(N)(=O)=O)ccc1c23	proKLK7 act 71 (not shown: Neddyl block) | KLK7 act conf 56 | EDANS interfere 66
CCOC(=O)[C@]12CCC=C1N(Cc1ccco1)C(=O)[C@H](CC(=O)NCCCN1CCCC1=O)C2	none (no result: PfG6PD inh)
Cn1c(N)c(C(=O)COC(=O)c2cc(-c3ccco3)nc3ccccc23)c(=O)n(C)c1=O	none
CC(=O)c1cc(-c2cccc(Cl)c2O)c(=O)n2c1CCC2	none (no result: PfG6PD inh, Neddyl block, FAS-TE inh)
C#Cc1cccc(OC[C@@H](O)CN2CCC(C(O)(c3ccccc3)c3ccccc3)CC2)c1	none (no result: PfG6PD inh, Neddyl block, FAS-TE inh)
O=C(CSc1nc2nc(-c3cccs3)cc(C(F)(F)F)c2c(=O)[nH]1)NCc1ccco1	proKLK7 act 16 (not shown: Neddyl block) | KLK7 act conf inactive | EDANS interfere inactive
Cc1ccc(Nc2cc(C)nc(-c3ccccc3O)n2)cc1	none
Cc1ccccc1NS(=O)(=O)c1ccc2c3c(cccc13)C(=O)N2C	none
N#Cc1cc2c(=O)n3ccccc3nc2n(-c2ccc(Cl)cc2)c1=O	none
COc1ccc(N=c2oc3cc(O)ccc3cc2C(=O)NCC2CCCO2)c(OC)c1 (stereo unspecified)	proKLK7 act 20 (not shown: Neddyl block) | KLK7 act conf 13 | EDANS interfere 17
Cc1c(O)ccc2c3c(c(=O)oc12)CCC(C)C3 (stereo unspecified)	proKLK7 act 39 (not shown: Neddyl block) | KLK7 act conf 63 | EDANS interfere 84
COCCCn1c(C(=O)N2CC(C)OC(C)C2)cc2c(=O)n3cccc(C)c3nc21 (stereo unspecified)	none (not shown: proKLK7 act, Neddyl block)
COc1ccccc1N1C(=O)c2ccccc2NC1c1cc(OC)c(OC)c(OC)c1 (stereo unspecified)	proKLK7 act 23 (not shown: Neddyl block) | KLK7 act conf 14 | EDANS interfere 15
COc1ccc(C2Nc3ccccc3C(=O)N2NS(=O)(=O)c2ccccc2)c(OC)c1 (stereo unspecified)	proKLK7 act 18 (not shown: Neddyl block) | KLK7 act conf 35 | EDANS interfere 32
O=C(NCc1ccccc1)[C@H]1CCCN1C(=O)[C@H]1CCCN1C(=O)c1ccc(F)c(C(F)(F)F)c1	none (no result: PfG6PD inh, Neddyl block, FAS-TE inh)
CC(C)N(C(=O)[C@H]1C[C@H](CC(=O)NC(C)(C)C)C(=O)N2CCc3c([nH]c4cc(CCC(=O)N(C)C)ccc34)[C@]12C)C(C)C	none
CC(C)CCNC(=O)COc1ccc2c(c1)C(=O)CC(C)(C)O2	proKLK7 act 40 (not shown: Neddyl block) | KLK7 act conf 35 | EDANS interfere 47
COc1ccccc1N1C(=O)C2C(C(=O)c3ccccc3)=NN(c3ccc(Br)cc3)C2C1=O (stereo unspecified)	proKLK7 act 18 | KLK7 act conf inactive | EDANS interfere inactive
CC(C)=CCC[C@@]1(C(=O)O)[C@H]2CC=C(CO)[C@@H]1CC/C(C)=C/CC/C(C)=C/C2	none (no result: PfG6PD inh, Neddyl block, FAS-TE inh)
CCN(CC)c1ccc(C(=O)Nc2cccc(F)c2)cc1	none
Cc1nc(SCC(=O)Nc2ccc(CN3CCCC3)cc2)c2c(C)c(C)sc2n1	none
O=C(CSc1nc2nc(-c3cccs3)cc(C(F)(F)F)c2c(=O)[nH]1)C(F)(F)F	proKLK7 act 67 (not shown: Neddyl block) | KLK7 act conf 278 | EDANS interfere 260
CC1=C(C#N)C(c2cccnc2)C2=C(CCCC2=O)N1 (stereo unspecified)	proKLK7 act 17 (not shown: Neddyl block) | KLK7 act conf 51 | EDANS interfere 64
CCN(C(=O)c1cc2c(=O)n3ccccc3nc2s1)C1CCCCC1	none (not shown: Neddyl block)
O=C(Nc1ccccc1Cl)c1cc(C2CCCCN2S(=O)(=O)c2ccc(F)cc2F)on1 (stereo unspecified)	none (no result: PfG6PD inh)
CCCOc1ccc(-c2c(C(=O)N/N=C/c3ccc(OCC)cc3)nnn2-c2nonc2N)cc1	none
O=C(CSc1nccc(=O)[nH]1)NC1CCCCCC1	proKLK7 act 61 | KLK7 act conf inactive | EDANS interfere inactive
CCCCN(C)CCNC(=O)c1cc2cc3ccc(OC)cc3nc2o1	proKLK7 act 100 (not shown: Neddyl block) | KLK7 act conf 54 | EDANS interfere 77
O=C(/C=C/c1ccc(Cl)cc1)N1CCN(c2ccc([N+](=O)[O-])c(N3CCOCC3)c2)CC1	none
COc1ccc(-c2nnc(-c3cc4ccccc4oc3=O)o2)cc1	none (not shown: Neddyl block)
Cn1c(CC(O)c2nc3ccccc3n2C)nc2ccccc21 (stereo unspecified)	none
CC(=O)N1CCC(C(=O)N2c3ccccc3N=C(c3ccc(C(F)(F)F)cc3)C2C(=O)NC(C)C)CC1 (stereo unspecified)	none (not shown: PfG6PD inh, Neddyl block, FAS-TE inh)
Cc1cccc(Nc2nc(N)nc(N)c2N=O)c1	none
CC1=CC(c2ccccc2)n2nc(N3C(=O)CCC3=O)nc2N1 (stereo unspecified)	proKLK7 act 76 (not shown: Neddyl block) | KLK7 act conf 112 | EDANS interfere 142
CNC(=S)NNC(=O)c1cccc(N(C)C)c1	proKLK7 act 14 | KLK7 act conf 13 | EDANS interfere 12
CCOC(=O)C1=CCN(S(=O)(=O)c2cccc(Cl)c2)C1c1ccc(Cl)c(Cl)c1 (stereo unspecified)	none (no result: PfG6PD inh, Neddyl block, FAS-TE inh)
